Experimental data published in PubChem BioAssay AID463173 (ICCB-Longwood Screening Facility, Harvard Medical School, 2010).
Hit rate of the full screen: of about 52,000 compounds, about 4,300 (8.3%) were called active. No stated cut-off is given here; in the data, active means survival mostly below about 52% (no sharp cut-off); inactive means mostly above about 56%. This excerpt belongs to a sample that is enriched for actives.

These molecules were tested on DeltatarO mutant (assay: growth inhibition of S. aureus wild type versus tarO mutant, primary screen, teichoic acid synthesis inhibitors, RN4220, OD600 (AID 463173)). Conditions: OD600, 18 h, stronger effect = lower value, screened at 18.75 µg/mL (by protocol).

Row | Compound | survival
1 | CNC(=O)CN(C1CCCCC1)S(=O)(=O)c1ccc(C)cc1 | 75% (inactive)
2 | CC(C)Oc1ccc(CNC(=O)Cn2c(=O)oc3ccccc32)cc1 | 77% (inactive)
3 | CCOc1ccc(NC(=O)c2ccc(F)c(S(=O)(=O)N(CC)Cc3ccccc3)c2)cc1 | 78% (inactive)
4 | CC(=O)Nc1nonc1-c1nnc(SCC(=O)Nc2cccc(F)c2)n1-c1ccccc1 | 19% (active)
5 | Cc1ccc(NC(=O)Cn2nnc(C(=O)NCCc3ccccc3)c2N)cc1 | 87% (inactive)
6 | COc1cccc(CNC(=O)c2c3c(nc4ccccc24)C(=O)N(C2CCCCC2)C3)c1 | 46% (active)
7 | Nc1cccc(C(=O)NC23CC4CC(CC(C4)C2)C3)c1 | 95% (inactive)
8 | Cc1ccc(-c2c(C(=O)NCCc3ccccc3)oc(=O)c3ccccc23)cc1 | 91% (inactive)
9 | COc1ccc(NCc2cccn2-c2nnc(N3CCOCC3)s2)c(OC)c1 | 78% (inactive)
10 | CC(=O)Nc1ccc2c(c1)n(C)c(=O)n2C | 85% (inactive)
11 | CC1=C(C(=O)OCc2ccc(C)cc2)C(c2ccccc2C(F)(F)F)CC(=O)N1 (configuration not stated) | 124% (inactive)
12 | COCCn1c(SCC(=O)c2ccc(OC)cc2)nc2cc(C(=O)NC3CCCC3)ccc2c1=O | 94% (inactive)
13 | CCOC(=O)c1ccc(NC(=O)CCc2c(C)nc3c(c(C)nn3C)c2C)cc1 | 93% (inactive)
14 | CCOc1ccc(C2c3c(-c4ccc(C)cc4)n[nH]c3C(=O)N2c2ccc(Cl)cc2)cc1 (configuration not stated) | 91% (inactive)
15 | O=C(CCCCn1c(=O)c2ccccc2n(Cc2ccc(F)cc2Cl)c1=O)NCCc1ccc(Cl)cc1 | 72% (inactive)
16 | COc1cccc(NC(=O)c2cn(C3CCCCC3)c(=O)c3c2c2ccccc2n3C)c1 | 75% (inactive)
17 | CCSc1ncc(Cl)c(C(=O)Nc2ccc(S(=O)(=O)N3CCCCC3)cc2)n1 | 87% (inactive)
18 | Cc1ccc(Cn2c3ccccc3c3cnn(CC(=O)N4CCCCCC4)c(=O)c32)cc1 | 19% (active)
19 | COc1ccc(NC(=O)Cn2c(=O)n(Cc3nc(C)no3)c(=O)c3cc4c(cc32)OCO4)cc1 | 99% (inactive)
20 | CCc1ccc(NC(=O)Cn2c(=O)n(CCC(=O)NCc3ccc4c(c3)OCO4)c(=O)c3ccccc32)cc1 | 91% (inactive)
21 | O=C(Nc1ccc(Cl)cc1Cl)c1cc(S(=O)(=O)N2CCN(c3ccccc3F)CC2)ccc1F | 102% (inactive)
22 | COc1ccc(NC(=O)c2sc3nc(-c4cc5ccc(OC)cc5oc4=O)[nH]c(=O)c3c2C)cc1 | 46% (active)
23 | O=C1CC(C(=O)NCc2ccco2)C2(CCCCC2)O1 (configuration not stated) | 85% (inactive)
24 | Cc1nc2ccn(Cc3cccnc3)c(=O)c2cc1C(=O)NCc1ccccc1 | 72% (inactive)
25 | O=C(c1ccccc1)c1ccccc1NC(=O)c1ccccc1C(=O)O | 67% (inactive)
26 | Cc1cccc(NC(=O)CSc2nc3c([nH]c4ccccc43)c(=O)n2C)c1C | 80% (inactive)

Row | Compound | survival
27 | Cc1cc(C)cc(-n2c(SCC(=O)Nc3nnc(C)s3)nc3c([nH]c4ccccc43)c2=O)c1 | 68% (inactive)
28 | CS(=O)(=O)N(CC(=O)NCc1ccncc1)c1ccccc1 | 85% (inactive)
29 | Cc1cc(C)c2oc(C(=O)Nc3nc4ccc(Cl)cc4s3)cc(=O)c2c1 | 61% (inactive)
30 | CCN(Cc1ccccc1)C(=O)Cn1c(=O)n(-c2ccc(C)c(C)c2)c(=O)c2c(C)c(C)sc21 | 84% (inactive)
31 | CCCC(=O)C1=C(O)C(C(=O)OC)C(C)(C)CC1=N (configuration not stated) | 95% (inactive)
32 | Cc1cc(C(=O)O)c(CN2CCCC2)o1 | 74% (active)
33 | COC(=O)c1cc2oc(C)cc2n1Cc1ccc(C)cc1 | 69% (inactive)
34 | Cn1cc(CN(C(=O)Nc2ccccc2)C2CCCCC2)c2ccccc21 | -14% (active)
35 | COC(=O)CN1C(C(=O)c2ccccc2)=C(OC(=O)c2ccccc2)c2ccccc2S1(=O)=O | 49% (inactive)
36 | Cc1ccc(NC(=O)C2CCN(S(=O)(=O)c3ccc4c(c3)CCCC(=O)N4)CC2)cc1N(C)C | 120% (inactive)
37 | Cc1cc(C)c(NC(=O)CSc2nccn2Cc2ccco2)c(C)c1 | 76% (inactive)
38 | CCN(C(=O)c1cc2c(=O)oc3ccc(C)cc3c2s1)c1ccccc1C | 63% (inactive)
39 | CCC1CCCCN1CCCNC(=O)c1ccc2c(c1)sc1nc(-c3ccc(F)cc3)cn12 (configuration not stated) | 14% (active)
40 | COc1ccc(S(=O)(=O)Nc2cc(-c3cn4ccc(C)cc4n3)ccc2C)cc1OC | 62% (inactive)
41 | O=C(CSc1nc2nccnc2c(=O)n1CCc1c[nH]c2ccccc12)Nc1ccccc1F | 46% (active)
42 | CCOc1ccc(NC(=O)C2CCCN(S(=O)(=O)c3ccc(Br)s3)C2)cc1 (configuration not stated) | 101% (inactive)
43 | COc1ccc(C(=O)/C=C/c2cn(CC(O)CN(CC(C)C)CC(C)C)c3ccccc23)cc1 (configuration not stated) | 58% (inactive)
44 | CCCCNC(=O)Cn1ncc2c(C)n(Cc3cccc(Cl)c3)c(C)c2c1=O | 93% (inactive)
45 | Cc1ccc(NC(=O)c2nc(S(C)(=O)=O)ncc2N(Cc2ccco2)Cc2cccs2)cc1C | 40% (active)
46 | CCOC(=O)C1CCCN(C(=O)c2cc3c(=O)[nH]c4ccc(C)cc4c3s2)C1 (configuration not stated) | 51% (inactive)
47 | Cc1ccc(NC(=O)CSc2nc3n[nH]c(C)c3c(=N)n2-c2cccc(C)c2)cc1 | -5% (active)
48 | CCOc1cc(CNC(=O)C2COc3ccccc3C2)cc(OCC)c1OCC (configuration not stated) | 69% (inactive)
49 | COc1ccc(-c2nc(C)c(CCNC(=O)c3cccs3)s2)cc1 | 61% (inactive)
50 | Cc1cccc(C(=O)Nc2sc3c(c2C(=O)NC(C)C)CCCC3)c1 | 46% (active)
51 | O=C(Nc1c(C(=O)Nc2ccc(F)cc2)oc2ccccc12)c1cc2ccccc2o1 | 47% (active)
52 | CCSc1ncc(Cl)c(C(=O)Nc2sc3c(c2C(=O)NC)CCCC3)n1 | 82% (inactive)

Row | Compound | survival
53 | COc1ccc(-c2[nH]c3ccccc3c2SCCNC(=O)c2cc(OC)c(OC)c(OC)c2)cc1 | 62% (inactive)
54 | Cc1ccccc1Cn1c(-c2cccs2)nc2ccccc21 | 19% (active)
55 | CCCCc1nn2c(=O)cc(COC(=O)c3ccc(NC(=O)C4CCCCC4)cc3)nc2s1 | 91% (inactive)
56 | Cc1cccc(N2CCN(C(=O)c3cnn(-c4cccc(Cl)c4C)c3C3CCNCC3)CC2)c1C | 80% (inactive)
57 | CN(C)c1ccc(NC(=O)Cn2c(SCc3ccc(F)cc3)nc3ccncc32)cc1 | 72% (inactive)
58 | Cc1cccc(-c2cc3nc(-c4ccccc4)cc(=O)n3[nH]2)c1 | 97% (inactive)
59 | Cc1cc(C)cc(Oc2c(C(F)(F)F)oc3cc(OCC(=O)NC4CCCCC4)ccc3c2=O)c1 | 110% (inactive)
60 | O=S(=O)(c1ccc(Cl)cc1)c1nnn2c1nc(NCc1ccc3c(c1)OCO3)c1sccc12 | 69% (inactive)
61 | CCOCCc1nn2c(=O)cc(COC(=O)c3ccc(NC(=O)c4ccc(F)cc4)cc3)nc2s1 | 32% (active)
62 | COc1ccccc1CNC(=O)c1sc2nc3n(c(=O)c2c1C)CCC3 | 103% (inactive)
63 | O=C(Cc1ccccc1)NC1CCN(S(=O)(=O)c2cccc(F)c2)CC1 | 80% (inactive)
64 | COc1ccc(Cn2c(CCC(=O)Nc3ccc(Br)c(C)c3)nc3cccnc32)cc1 | 71% (inactive)
65 | CS(=O)(=O)N1CCN(c2ncnc3c(-c4ccc(Cl)cc4)nsc23)CC1 | 99% (inactive)
66 | CN(C)c1ccc(C(CNS(=O)(=O)c2ccc(F)cc2)N2CCOCC2)cc1 (configuration not stated) | 92% (inactive)
67 | CC(C)Cn1c(N2CCN(C(=O)c3sc4ccccc4c3Cl)CC2)nc2ccccc21 | 89% (inactive)
68 | Clc1ccc(CN2CCN(c3ncnc4sc5c(c34)CCCC5)CC2)cc1Cl | 107% (inactive)
69 | COc1cc(-c2noc(-c3ccc(NCCc4ccccc4)c([N+](=O)[O-])c3)n2)cc(OC)c1OC | 66% (inactive)
70 | CCC(Oc1ccccc1F)C(=O)Nc1cc(-c2ccccc2)no1 (configuration not stated) | 35% (active)
71 | c1ccc(CNCC2COc3ccccc3O2)cc1 (configuration not stated) | 114% (inactive)
72 | CC(C)(C)c1ccc(C(=O)N2CCN(CCc3ccccn3)CC2)cc1 | 45% (inactive)
73 | COc1ccc(CCNc2nc(SCc3cccc(F)c3)nc3ccccc23)cc1OC | 85% (inactive)
74 | CCCn1c(CN2CCN(c3ccc(OC)cc3)CC2)nc2c1c(=O)[nH]c(=O)n2C | 91% (inactive)
75 | CC(=O)Nc1nonc1-c1nnc(SCc2ccc(F)cc2)n1C | 44% (inactive)
76 | CCOC(=O)c1cccc(NC(=O)[C@@H](c2ccccc2)N2Cc3ccccc3C2=O)c1 | 58% (inactive)
77 | CCC(C)NC(=O)c1ccc2c(c1)N(Cc1ccccc1F)C(=O)c1ccccc1S2=O (configuration not stated) | 64% (inactive)
78 | CCOC(=O)C1CCC(CN(Cc2c(Cl)cccc2Cl)S(=O)(=O)c2ccc(Cl)cc2)CC1 (configuration not stated) | 81% (inactive)

Row | Compound | survival
79 | Cc1ccc(S(=O)(=O)NCCSc2nnnn2-c2ccccc2)cc1 | 71% (inactive)
80 | COc1ccc(NC(=O)Cn2c(CCC(=O)O)ccc2-c2ccccc2)cc1Cl | 61% (inactive)
81 | O=C(Nc1cccc(-c2nc3cccnc3s2)c1)c1cccc(Br)c1 | 32% (active)
82 | CCOc1ccc(NC(=O)c2c(C)oc3nc(C)nc(N4CCOCC4)c23)cc1 | 93% (inactive)
83 | CCC1Oc2ccccc2N(CC(=O)NCc2ccc(C)cc2)C1=O (configuration not stated) | 78% (inactive)
84 | COc1ccc(-c2nsc(NC(=O)c3cccc(OC)c3)n2)cc1 | 85% (inactive)
85 | COc1ccc(S(=O)(=O)N2CCN(C)CC2)c(Cl)c1Cl | 75% (inactive)
86 | CN(c1ccc(Cl)cc1)S(=O)(=O)c1nnc(NC(=O)C2CCCCC2)s1 | 106% (inactive)
87 | Cc1ccc(SCCNC(=O)CN(c2cccc(C)c2C)S(C)(=O)=O)cc1 | 57% (inactive)
88 | CCOc1ccccc1NC(=O)C1CCN(S(=O)(=O)c2ccc3[nH]c(=O)ccc3c2)CC1 | 63% (inactive)
89 | Cc1nc2c(C(=O)NCc3ccccc3)cnn2c(C)c1Cc1ccc(F)cc1 | 83% (inactive)
90 | CCCCc1ccc(NC(=O)CSc2nc3ccccc3nc2N2CCOCC2)cc1 | 30% (active)
91 | CN1CC2(C)CN(C(=O)c3ccccc3Cl)CC(C)(C1)C2 | 88% (inactive)
92 | Cc1ccc(NC(=O)N2CC3CCCN3c3ccccc32)cc1C (configuration not stated) | -4% (active)
93 | Cc1cccc(CNC(=O)C2CCN(c3nn4cc(-c5ccc(F)cc5)nc4s3)CC2)c1 | 47% (active)
94 | COc1ccc(NC(=O)c2cnc(N3CCCCC3)c3ccccc23)cc1Cl | 78% (inactive)
95 | CCN(CC)c1ccc2cc(-c3nc(-c4ccc(Cl)cc4Cl)cs3)c(=O)oc2c1 | 37% (active)
96 | CC(=O)N1CCc2cc(CNC(=O)Cc3ccc(F)cc3)ccc21 | 94% (inactive)
97 | Cc1nc(N2CCCC2)c2c(C(=O)N3CCN(c4ccccc4)CC3)c(C)oc2n1 | 81% (inactive)
98 | Cc1cccc(C)c1-n1ncc(C(=O)NCCN2CCN(C)CC2)c1C1CCN(C(=O)OC(C)(C)C)CC1 | 8% (active)
99 | CCNC(=O)c1c(NC(=O)Cc2coc3ccc(CC)cc23)sc2c1CCCC2 | 79% (inactive)
100 | O=C(COc1ccc2ccccc2c1)NC1CC(=O)N(c2ccc(F)cc2)C1 (configuration not stated) | 69% (inactive)
101 | O=C(CC1(O)C(=O)N(CCc2ccccc2)c2ccc(Br)cc21)c1ccc(F)cc1 (configuration not stated) | 55% (inactive)
102 | COc1ccc(-c2cc(C(F)(F)F)nc(SCC(=O)N3CCCCC3)n2)cc1OC | 71% (inactive)
